# In all, about 340,000 compounds went through this assay and about 5,100 (1.5%) were called active. The list comes from a sample in which actives are over-represented; it also holds similar structures and randomly drawn compounds. A number with no mark means an inactive call.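 How the source made its calls: active means mean Tm shift, scaled 0 neutral to 100 positive control, at about 1.3% or above, every replicate too (limit read from the data); inconclusive means no clear call, values can overlap the other calls; inactive means the rest.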
# Biological target: Fibroblast growth factor 22 (Homo sapiens) (UniProt Q9HCT0)
# Experiment: binders of human FGF22 protein, primary screen, FGF22 synaptogenesis inhibitor project, biophysical, thermal shift, single point (AID 651658)
# Settings: recombinant FGF22 thermal shift, SYPRO orange fluorescence; at 9.99 µM; active compounds read high; percent of sucrose octasulfate shift, DMSO zero
# Chain of Fibroblast growth factor 22 (Homo sapiens) (Q9HCT0 whole entry, looked up): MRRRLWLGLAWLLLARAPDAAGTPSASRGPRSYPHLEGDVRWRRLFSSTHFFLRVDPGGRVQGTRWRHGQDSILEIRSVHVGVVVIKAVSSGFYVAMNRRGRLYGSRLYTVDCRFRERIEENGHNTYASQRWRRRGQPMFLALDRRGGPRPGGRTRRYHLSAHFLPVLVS
row,Structure (SMILES),"activity (Tm shift, normalised)"
1,CCc1ccccc1NC(=O)Cc1cn(C)c2ccccc12,43.6% (active)
2,CCc1nc2ccccc2c(C(=O)OC2CCCCC2=O)c1C (centres undefined),0.135%
3,CCC(=O)Nc1ccc2c(c1)C(=O)N(C)[C@@H]1CC[C@@H](CC(=O)NCc3ccccc3Cl)O[C@H]1CO2,-0.111%
4,O=C(Nc1ccccc1F)N1C[C@@H]2[C@H](c3ccccc31)[C@@H](CO)N2C(=O)Nc1ccccc1,-0.294%
5,COc1ccccc1C(=O)Nn1c(-c2cccs2)nc2ccccc2c1=O,43.8% (active)
6,CN1c2ccc(C#Cc3cccnc3)cc2[C@H]2[C@H](CCN2S(=O)(=O)c2ccccc2)[C@@H]1CO,-0.293%
7,O=C(Cc1ccccc1)N1CC2(C1)[C@H](c1ccccc1)[C@@H](CO)N2C(=O)c1cccnc1,-0.085%
8,O=C(CN1CCOCC1)N1CC(=O)N2[C@H](C1)[C@H](c1ccc(/C=C/c3ccccc3)cc1)[C@@H]2CO,-0.125%
9,Cc1ccc(S(=O)(=O)N2CCCCC2)cc1C(=O)N(C)CC(=O)Nc1cccc(F)c1,-0.088%
10,COc1ccc(S(=O)(=O)Nc2ccc3c(c2)C(=O)N([C@H](C)CO)C[C@@H](C)[C@H](CN(C)C(=O)c2ccncc2)OCCCC[C@@H](C)O3)cc1,-0.014%
11,O=C(c1ccc2ccccc2n1)N1CCN(c2ccccc2Cl)CC1,43.4% (active)
12,CCC(C)N(C(=O)COC(=O)C1C(C(=O)OC)=C(C)NC(C)=C1C(=O)OC)C1CCS(=O)(=O)C1 (centres undefined),43.2% (active)
13,COCC#Cc1ccc2c(c1)O[C@H](CN(C)CC1CC1)[C@H](C)CN([C@H](C)CO)S2(=O)=O,0.379%
14,CCC1([N+](=O)[O-])COC(c2ccc(C)cc2)OC1 (centres undefined),43.3% (active)
15,COc1ccc(CN2CCNC(=O)C2CC(=O)N(C)Cc2ccccn2)cc1OC (centres undefined),0.398%
16,O=C(NCCO)c1cccc(-c2cccc3nccn23)c1,-0.228%
17,O=C(Cc1ccncc1)N[C@@H]1CC[C@H](CCn2cc(-c3ccccc3F)nn2)O[C@H]1CO,0.128%
18,O=C(Nc1cccc2ccccc12)c1[nH]c(-c2ccccc2)c2c1C(=O)N(C1CC1)C2=O,-0.298%
19,COc1ccccc1C(=O)NNC(=O)c1ccc(NC(=O)c2ccccc2)cc1,1.4% (active)
20,O=C(N/C(=C\c1ccc(F)cc1)C(=O)N1CCCCCC1)c1ccccc1,-0.445%

row,Structure (SMILES),"activity (Tm shift, normalised)"
1,Cc1ccc2[nH]c(=O)c(CC(=O)O)c(-c3ccccc3)c2c1,-0.089%
2,CCCC(=O)Nc1ccc2c(c1)OC[C@H](C)N(CCC)C[C@@H](C)[C@@H](OC)CN(C)C2=O,0.113%
3,Cc1cc(NC(=O)CCC(=O)N(CC(=O)NCC2CCCO2)c2ccccc2)no1 (centres undefined),0.811%
4,C[C@@H]1CN([C@H](C)CO)C(=O)c2cc(N(C)C)ccc2O[C@@H](C)CCCCO[C@@H]1CN(C)C(=O)CCCN(C)C,-0.859%
5,O=C(N/N=C/c1ccc(Cl)c(Cl)c1)c1ccc2nc[nH]c2c1,1.65% (active)
6,COc1ccc(S(=O)(=O)N2CC[C@@H]3[C@H](CO)Nc4ccc(C#Cc5cccc(OC)c5)cc4[C@@H]32)cc1,0.013%
7,C[C@@H]1CN([C@@H](C)CO)C(=O)c2cc(NS(=O)(=O)c3cn(C)cn3)ccc2O[C@@H]1CN(C)C(=O)NC1CCCCC1,-0.419%
8,COc1ccc(CCN2C(=O)[C@@]3(Cc4ccccc42)c2ccccc2C(=O)N(Cc2ccccc2C(F)(F)F)[C@H]3c2ccc(CO)cc2)cc1,-0.145%
9,C[C@@H]1CN([C@@H](C)CO)S(=O)(=O)c2ccc(C#C[C@@H](C)O)cc2O[C@@H]1CN(C)C(=O)CN(C)C,-0.212%
10,COc1ccc(-n2nc(C(=O)Nc3cc(OC)c(OC)c(OC)c3)c3ccccc3c2=O)c(OC)c1,0.293%
11,O=c1ccnc(Nc2ccc(Cl)cc2)[nH]1,0.494%
12,C[C@@H]1CN([C@H](C)CO)C(=O)c2cc(NC(=O)c3ccncc3)ccc2O[C@@H]1CN(C)C(=O)Nc1ccc(F)cc1,-0.074%
13,CC(C)NC(=O)N[C@H]1CC[C@H](CC(=O)N2CCCCC2)O[C@@H]1CO,0.022%
14,C[C@@H](O)C#Cc1ccc([C@H]2[C@@H](CO)N3CCCCN(S(=O)(=O)c4ccccc4)C[C@@H]23)cc1,-0.117%
15,CC(CC(=O)O)CC(=O)NNC(=O)c1cccc(Br)c1 (centres undefined),-0.089%
16,CCc1nnc(NS(=O)(=O)c2ccc(NC(=S)NC(=O)/C=C/c3cccs3)cc2)s1,43.7% (active)
17,Cc1ccc(S(=O)(=O)Nc2ccc3c(c2)C(=O)N([C@H](C)CO)C[C@H](C)[C@@H](CN(C)C(=O)NC(C)C)OCCCC[C@@H](C)O3)cc1,0.879%
18,CCCC(=O)Nc1ccc2c(c1)OC[C@H](C)N(CCC(F)(F)F)C[C@@H](C)[C@H](OC)CN(C)C2=O,-0.05%
19,COCC(=O)Nc1ccc2c(c1)OC[C@H](C)N(C)C[C@@H](C)[C@@H](OC)CN(C)C2=O,38% (active)

# Source: PubChem BioAssay AID651658 (Broad Institute, 2012)
